In the supplement of paper PMC7156485:
± gives the standard deviation of the averaged measurements.

Test system: TDF
Experiment: cell number relative to DMSO (% of DMSO); higher = more cells (less growth inhibition / toxicity)
Conditions: concentration: 10 µM; 24 h
How it was run: (§1)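 H1.0 nuclear intensity or cell number is expressed as percent of the plate control, with the median of replicates taken. HCC1569 and TDF cells were treated with compounds at 10 µM for 24 h at 37 °C, in triplicate, then fixed and immunostained for H1.0 with DAPI as a nuclear stain. HCC1569 values were smoothed to correct for positional effects.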
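Wherever H1.0 immunofluorescence intensity relative to DMSO is given: TDF is a line of transformed human dermal fibroblasts of mesenchymal origin.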
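Wherever cell number relative to DMSO is given: TDF denotes transformed human dermal fibroblasts of mesenchymal origin.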

| Compound | cell number |
| --- | --- |
| CC1C2CCC3C4CC=C5CC(N(C)C)CCC5(C)C4CCC32CN1C (stereo unspecified) [Conessine] | 104 |
| CC(C)C(CO)Nc1nc(Nc2ccc(C(=O)O)c(Cl)c2)c2ncn(C(C)C)c2n1 (stereo unspecified) | 112 |
| Cc1ccc(Cl)c(Nc2ccccc2C(=O)[O-])c1Cl.[Na+] [sodium 2-(2,6-dichloro-3-methylanilino)benzoate] | 111 |
| Cl.O=C1NCC2(CCN(CCc3ccccc3)CC2)O1 [Fenspiride hydrochloride] | 105 |
| Cl.Cl.NCCC(=O)NCCc1cnc[nH]1 [Carcinine dihydrochloride] | 107 |
| CCCCCC(O)C=CC=O (racemic) | 109 |
| COC(=O)c1sccc1S(=O)(=O)Nc1ccc(Nc2ccccc2)cc1OC | 92.5 |
| O=C1NCN(c2ccccc2)C12CCN(CCCC(c1ccc(F)cc1)c1ccc(F)cc1)CC2 [Fluspirilene] | 87.1 ± 7.5 |
| O=C(Nc1c(Cl)cncc1Cl)c1ccc(OC(F)F)c(OCC2CC2)c1 | 92.1 |
| O.c1cnc2c(c1)ccc1cccnc12 [1,10-Phenanthroline monohydrate] | 44.8 |
| CCN1CCc2nc(N)oc2CC1.Cl.Cl [B-HT 933 dihydrochloride] | 104 |
| COC1CC(OC2C(C)C(=O)OC(C)C(C)C(OC(C)=O)C(C)C(=O)C3(CO3)CC(C)C(OC3OC(C)CC(N(C)C)C3OC(C)=O)C2C)OC(C)C1OC(C)=O (stereo unspecified) [Troleandomycin] | 108.1 ± 0.42 |
| CSc1nc(-c2ccnc(NC(C)c3ccccc3)c2)c(-c2ccc(F)cc2)[nH]1 (stereo unspecified) [p38 MAP Kinase Inhibitor III] | 107 |
| COc1cc2ncnc(Nc3ccc(OCc4ccccc4)cc3)c2cc1OC [EGFR/ErbB-2 Inhibitor] | 92.5 |
| O=C(Nc1cccc(C(F)(F)F)c1)Nc1cc(S(=O)(=O)NC2CC2)ccc1-c1ccsc1 | 89.5 |
| CCCCCCCCCCCC=CCCCCC(=O)O [6(Z)-Octadecenoic acid] | 99.9 |
| CCCCCC=CCC=CCC=CCCCCC(=O)O [γ-Linolenic acid (18:3 n-6)] | 96.9 |
| CCOc1cc2ncnc(Nc3cccc(Br)c3)c2cc1OCC [Compound 56] | 94 |
| COc1ccc(CN(CCN(C)C)c2ccccn2)cc1.O=C(O)C=CC(=O)O [Pyrilamine maleate] | 104 |
| Cl.Cl.O=C(O)COCCN1CCN(C(c2ccccc2)c2ccc(Cl)cc2)CC1 (stereo unspecified) [Cetirizine 2HCl] | 102 |
| COC(=O)[C@@H](N)Cc1ccc(O)c(O)c1.Cl [L-3,4-Dihydroxyphenylalanine methyl ester hydrochloride] | 110 |
| NC(=O)c1cc[n+](CC2=C(C(=O)[O-])N3C(=O)C(NC(=O)C(c4ccccc4)S(=O)(=O)[O-])C3SC2)cc1.[Na+] (stereo unspecified) [Cefsulodin sodium salt hydrate] | 104 |
| CCCCN1CCC(n2c(=O)[nH]c3ccccc32)CC1.O=C(O)C(=O)O [NS 521 oxalate] | 102 |
| Cc1[nH]c2ccccc2c1CCNC(=O)c1ccccc1F [2-fluoro-N-[2-(2-methyl-1H-indol-3-yl)ethyl]benzamide] | 106 |
| CC(=O)OC1(C(C)=O)CCC2C3C=C(Cl)C4=CC(=O)C5CC5C4(C)C3CCC21C (stereo unspecified) [Cyproterone Acetate] | 93.8 |
| CC(=O)OC1(C(C)=O)CCC2C3C=C(C)C4=CC(=O)CCC4(C)C3CCC21C (stereo unspecified) [Megestrol Acetate] | 96.9 |

Test system: TDF
Experiment: H1.0 immunofluorescence intensity relative to DMSO (% of DMSO); higher = stronger H1.0 induction, active = 120 or more
Conditions: concentration: 10 µM; 24 h
How it was run: as §1

| Compound | H1.0 immunofluorescence intensity |
| --- | --- |
| Oc1cc2c(cc1O)C(c1ccccc1)CNCC2 (racemic) | 92.2 (inactive) |
| O=c1oc2c(O)c(O)cc3c(=O)oc4c(O)c(O)cc1c4c23 [Ellagic acid] | 102 (inactive) |
| CC(C)CN(CC(O)C(Cc1ccccc1)NC(=O)OC1CCOC1)S(=O)(=O)c1ccc(N)cc1 (stereo unspecified) [Amprenavir] | 100 (inactive) |
| O=C1CCC(N2C(=O)c3ccccc3C2=O)C(=O)N1 (racemic) | 99.5 (inactive) |
| COc1cc2ncnc(Nc3ccc(NC(=O)c4ccccc4)cc3)c2cc1OC [Aurora Kinase Inhibitor II] | 111 (inactive) |
| Cn1c(=O)c2[nH]cnc2n(C)c1=O [Theophylline] | 97 (inactive) |
| COc1ccc2c(c1)c(CC(=O)O)c(C)n2Cc1ccc(F)cc1 [1-(4-Fluorobenzyl)-5-methoxy-2-methylindole-3-acetic acid] | 95.4 (inactive) |
| COC(C)(C)CCCC(C)CC=CC(C)=CC(=O)O (stereo unspecified) [Methoprene acid] | 98 (inactive) |
| Cl.Nc1nc2ccc(OC(F)(F)F)cc2s1 [Riluzole.HCl] | 96.2 (inactive) |
| CN(C)CCCN1c2ccccc2CCc2ccc(Cl)cc21.Cl [Clomipramine hydrochloride] | 107 (inactive) |
| COc1cc(/C=C/C(=O)O)ccc1O [Ferulic acid] | 101 (inactive) |
| C[N+](C)(C)CCCCCC[N+](C)(C)C.[Cl-].[Cl-] [Hexamethonium dichloride] | 95.6 (inactive) |
| Cl.Nc1cc(Nc2ccc(S(N)(=O)=O)cc2)ncn1 | 98.4 (inactive) |
| COc1ccc2c(c1OC)C(=O)OC2C1c2c(cc3c(c2OC)OCO3)CCN1C (racemic) | 105 (inactive) |
| CC1C2CCC3C4CC=C5CC(N(C)C)CCC5(C)C4CCC32CN1C (stereo unspecified) [Conessine] | 109 (inactive) |
| CC(C)C(CO)Nc1nc(Nc2ccc(C(=O)O)c(Cl)c2)c2ncn(C(C)C)c2n1 (stereo unspecified) | 96.7 (inactive) |
| Cc1ccc(Cl)c(Nc2ccccc2C(=O)[O-])c1Cl.[Na+] [sodium 2-(2,6-dichloro-3-methylanilino)benzoate] | 97.9 (inactive) |
| Cl.O=C1NCC2(CCN(CCc3ccccc3)CC2)O1 [Fenspiride hydrochloride] | 93.2 (inactive) |
| Cl.Cl.NCCC(=O)NCCc1cnc[nH]1 [Carcinine dihydrochloride] | 94.6 (inactive) |
| CCCCCC(O)C=CC=O (racemic) | 93.8 (inactive) |

| Compound | H1.0 immunofluorescence intensity |
| --- | --- |
| COC(=O)c1sccc1S(=O)(=O)Nc1ccc(Nc2ccccc2)cc1OC | 88.2 (inactive) |
| O=C1NCN(c2ccccc2)C12CCN(CCCC(c1ccc(F)cc1)c1ccc(F)cc1)CC2 [Fluspirilene] | 106 (inactive) |
| O=C(Nc1c(Cl)cncc1Cl)c1ccc(OC(F)F)c(OCC2CC2)c1 | 95.6 (inactive) |
| O.c1cnc2c(c1)ccc1cccnc12 [1,10-Phenanthroline monohydrate] | 108 (inactive) |
| CCN1CCc2nc(N)oc2CC1.Cl.Cl [B-HT 933 dihydrochloride] | 97 (inactive) |
| COC1CC(OC2C(C)C(=O)OC(C)C(C)C(OC(C)=O)C(C)C(=O)C3(CO3)CC(C)C(OC3OC(C)CC(N(C)C)C3OC(C)=O)C2C)OC(C)C1OC(C)=O (stereo unspecified) [Troleandomycin] | 97.2 (inactive) |
| CSc1nc(-c2ccnc(NC(C)c3ccccc3)c2)c(-c2ccc(F)cc2)[nH]1 (stereo unspecified) [p38 MAP Kinase Inhibitor III] | 95.2 (inactive) |
| COc1cc2ncnc(Nc3ccc(OCc4ccccc4)cc3)c2cc1OC [EGFR/ErbB-2 Inhibitor] | 103 (inactive) |
| O=C(Nc1cccc(C(F)(F)F)c1)Nc1cc(S(=O)(=O)NC2CC2)ccc1-c1ccsc1 | 94.6 (inactive) |
| CCCCCCCCCCCC=CCCCCC(=O)O [6(Z)-Octadecenoic acid] | 101 (inactive) |
| CCCCCC=CCC=CCC=CCCCCC(=O)O [γ-Linolenic acid (18:3 n-6)] | 96.6 (inactive) |
| CCOc1cc2ncnc(Nc3cccc(Br)c3)c2cc1OCC [Compound 56] | 92.6 (inactive) |
| COc1ccc(CN(CCN(C)C)c2ccccn2)cc1.O=C(O)C=CC(=O)O [Pyrilamine maleate] | 99.6 (inactive) |
| Cl.Cl.O=C(O)COCCN1CCN(C(c2ccccc2)c2ccc(Cl)cc2)CC1 (stereo unspecified) [Cetirizine 2HCl] | 94.3 (inactive) |
| COC(=O)[C@@H](N)Cc1ccc(O)c(O)c1.Cl [L-3,4-Dihydroxyphenylalanine methyl ester hydrochloride] | 94.8 (inactive) |
| NC(=O)c1cc[n+](CC2=C(C(=O)[O-])N3C(=O)C(NC(=O)C(c4ccccc4)S(=O)(=O)[O-])C3SC2)cc1.[Na+] (stereo unspecified) [Cefsulodin sodium salt hydrate] | 94.6 (inactive) |
| CCCCN1CCC(n2c(=O)[nH]c3ccccc32)CC1.O=C(O)C(=O)O [NS 521 oxalate] | 86.7 (inactive) |
| Cc1[nH]c2ccccc2c1CCNC(=O)c1ccccc1F [2-fluoro-N-[2-(2-methyl-1H-indol-3-yl)ethyl]benzamide] | 110 (inactive) |
| CC(=O)OC1(C(C)=O)CCC2C3C=C(Cl)C4=CC(=O)C5CC5C4(C)C3CCC21C (stereo unspecified) [Cyproterone Acetate] | 103 (inactive) |
| CC(=O)OC1(C(C)=O)CCC2C3C=C(C)C4=CC(=O)CCC4(C)C3CCC21C (stereo unspecified) [Megestrol Acetate] | 98.9 (inactive) |
